# Test results reported in PubChem BioAssay.
# Active and inactive are the calls of the source. Unless noted, how the calls were made is not given here.
# How the values were obtained:
# [1] = system: Wnt5a (protein binding on small-molecule microarray); experiment: Wnt5a binders on small-molecule microarray, primary screen, biophysical, 635/667 nm fluorescence (AID 1142); conditions: 635 nm fluorescence, higher = more signal;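 further: fluorescence read at 667 nm with signal to noise per printed feature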
# [2] = cell viability in Huh7 cells, primary screen, cytotoxicity control for HCV replication inhibitor project, CellTiter-Glo luminescence, basal, 48 h (AID 1143); conditions: Huh7 HCV replicon, higher = more signal, called active from +8 up or from −8 down;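 further: Huh7 hepatoma cells carrying a hepatitis C replication reporter with no stimulus; test concentration not given here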
# [3] = P. aeruginosa biofilm formation inhibitors, primary screen, PAO1 strain, BacTiter-Glo luminescence, LB-PBS (AID 1144); conditions: 12 h, higher = more signal
# [4] = CREB reporter modulators without forskolin, primary screen, cell-based, PC12, CRE-LacZ reporter, unstimulated (AID 1145); conditions: no forskolin, luminescence, 4.5 h, higher = more signal, called active from +8 up or from −8 down
# [5] = CREB reporter modulators under forskolin, primary screen, cell-based, PC12, CRE-LacZ reporter, forskolin-stimulated (AID 1146); conditions: luminescence, 4.5 h, higher = more signal, called active from +8 up or from −8 down;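 further: PC12 cells with 6xCRE LacZ reporter stimulated by forskolin 10 µM; beta-galactosidase reporter signal reflecting CREB driven transcription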
# [6] = target: Streptavidin (Streptomyces avidinii) (UniProt P22629); experiment: streptavidin binders on small-molecule microarray, primary screen, artefact control for SMM compound annotation, biophysical, 635/667 nm fluorescence (AID 1147); conditions: streptavidin binding, higher = more signal;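 further: signal reflects streptavidin binding to arrayed compounds as a control protein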
# [7] = small-molecule binders of probe aInhba, primary screen, biochemical, small-molecule microarray, 635/667 nm fluorescence (AID 1148); conditions: higher = more signal;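 further: score merges 667nm spot fluorescence with signal-to-noise for antibody binding to printed compounds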
# [8] = target: Torsin-1A (Homo sapiens) (UniProt O14656); experiment: torsin A binders from cell lysate, primary screen, small-molecule microarray, wild-type, 635/667 nm (AID 1149); conditions: COS7 hTOR1A-WT lysate, 635 nm fluorescence, higher = more signal
# [9] = target: Torsin-1A (Homo sapiens) (UniProt O14656); experiment: small-molecule binders of mutant TOR1A in lysate, primary screen, cell lysate, small-molecule microarray, COS7 lysate, 635/667 nm fluorescence (AID 1150); conditions: COS7 hTOR1A mutant lysate, 635 nm fluorescence, higher = more signal;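 further: score pools 667 nm emission and signal to noise measuring lysate protein binding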
# [10] = system: Sonic hedgehog protein (Shh); experiment: small-molecule binders of Shh protein, primary screen, biochemical, small-molecule microarray, 635/667 nm fluorescence (AID 1151); conditions: small-molecule microarray binding, 635 nm fluorescence; higher = more signal;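 further: Shh protein binding to compounds spotted on small-molecule microarray slides; score combines spot fluorescence intensity with signal-to-noise across triplicate slides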
# Streptavidin (Streptomyces avidinii), sequence (P22629 whole entry, looked up): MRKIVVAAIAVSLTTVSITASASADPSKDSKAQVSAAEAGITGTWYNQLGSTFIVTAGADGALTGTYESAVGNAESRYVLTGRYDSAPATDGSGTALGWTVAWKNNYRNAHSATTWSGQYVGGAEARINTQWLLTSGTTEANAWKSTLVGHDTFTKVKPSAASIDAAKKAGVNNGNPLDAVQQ
# Torsin-1A (Homo sapiens), sequence (O14656 whole entry, looked up): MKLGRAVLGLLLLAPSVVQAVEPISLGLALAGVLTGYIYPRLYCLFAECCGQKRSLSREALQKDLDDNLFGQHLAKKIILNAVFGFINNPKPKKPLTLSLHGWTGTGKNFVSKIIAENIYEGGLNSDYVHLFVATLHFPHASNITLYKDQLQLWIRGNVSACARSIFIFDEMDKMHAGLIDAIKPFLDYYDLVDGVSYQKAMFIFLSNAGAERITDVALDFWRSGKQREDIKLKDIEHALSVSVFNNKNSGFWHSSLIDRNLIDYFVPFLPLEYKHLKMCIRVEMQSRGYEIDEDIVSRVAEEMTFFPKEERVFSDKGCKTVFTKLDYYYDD
SMILES,composite z-score [1],z-score [2],z-score [3],z-score [4],z-score [5],composite z-score [6],composite z-score [7],composite z-score [8],composite z-score [9],composite z-score [10]
COC(=O)[C@@]1(Cc2ccc(OC)cc2)[C@H]2c3cc(C(=O)N(C)C)n(C)c3C[C@H]2CN1C(=O)c1ccccc1,0.485,-3.59 (inactive),0.584 (inactive),0.0041 (inactive),0.0225 (inactive),1.77,0.706,-0.0231,0.777,0.418
COC(=O)[C@@]1(Cc2ccc(OC)cc2)[C@H]2c3cc(C(=O)N(C)C)n(Cc4ccc(S(C)(=O)=O)cc4)c3C[C@H]2CN1C(=O)c1ccccc1,-0.0427,-2.9 (inactive),-1.05 (inactive),-1.14 (inactive),-1.33 (inactive),1.24,0.431,2.24,1.29,-0.599
OCCCC1=CC(c2cccs2)N(Cc2cc3c(cc2Br)OCO3)CC1 (stereo not given),-0.094,-1.18 (inactive),-0.137 (inactive),0.0563 (inactive),-0.056 (inactive),-0.0072,-0.024,0.155,0.396,1.4
CC1CC/C=C\[C@H]2OC34C=CCN(Cc5ccccc5)C(=O)[C@H]3N(CCCO)C(=O)[C@@H]4C2C(=O)O1 (stereo not given in full),-0.403,-0.667 (inactive),0.446 (inactive),-0.0778 (inactive),0.776 (inactive),-0.942,-0.206,-0.681,-1.56,-0.233
O=C1C2C=CC(C(O)c3cc(C(F)(F)F)cc(C(F)(F)F)c3)N(n3cnnc3)C2C(=O)N1Cc1ccccc1 (stereo not given),-0.484,-1.34 (inactive),-1.12 (inactive),0.089 (inactive),0.753 (inactive),0.0422,-0.0719,-0.808,-0.0144,-0.755
COC(=O)[C@@]1(Cc2ccc(OC)cc2)[C@H]2c3cc(C(=O)N4CCCC4)n(Cc4ccc(O)c(OC)c4)c3C[C@H]2CN1C(=O)c1ccccc1,1.22,-1.28 (inactive),-0.117 (inactive),0.962 (inactive),0.549 (inactive),2.18,1.21,-0.208,0.669,-0.466
COC(=O)[C@@]1(Cc2ccc(OC)cc2)[C@H]2c3cc(C(=O)N4CCCC4)n(CCN4CNCC4=O)c3C[C@H]2CN1C(=O)c1ccccc1,2.12,-0.508 (inactive),-0.12 (inactive),0.201 (inactive),-0.0971 (inactive),-0.002,1.59,0.294,0.0178,-1.14
C[C@@]1([C@@H](NC(=O)c2ccc(-c3ccccc3)cc2)c2ccc(Cl)cc2)C[C@H]1C1CCCCC1,0.271,-1.18 (inactive),-0.123 (inactive),0.972 (inactive),0.829 (inactive),1.35,0.289,0.564,0.0484,-0.106
NC(=O)NCC#Cc1ccc2c(c1)[C@]1(C(=O)N2)[C@H](c2ccccc2OCCO)N2[C@H](c3ccccc3)[C@H](c3ccccc3)OC(=O)[C@H]2[C@@H]1C(=O)Nc1nc2ccccc2s1,-0.0307,0.0402 (inactive),-1.39 (inactive),-0.0784 (inactive),0.335 (inactive),0.441,0.0314,-0.671,0.0313,0.812
C=C(COC)/C(=C/C[C@H](OC(C)=O)c1ccc(CO)o1)c1cc(C(=O)OC)ccc1OC,0.122,-3.08 (inactive),-0.261 (inactive),1.78 (inactive),1.71 (inactive),-0.427,-0.154,-0.156,0.647,0.756
O=C1C[C@@](C(=O)NCCN2CCOCC2)(c2ccc([N+](=O)[O-])cc2)[C@@H](c2ccc(CO)cc2I)N1CC12CC3CC(CC(C3)C1)C2,0.92,-5.9 (inactive),1.22 (inactive),-0.269 (inactive),-0.435 (inactive),0.489,0.134,0.97,0.578,2.14
C=C(CC1([C@@H](NP(=O)(c2ccccc2)c2ccccc2)[C@H]2C[C@@H]2CCCC)CC1)c1ccccc1,0.542,-3.74 (inactive),0.955 (inactive),0.4 (inactive),0.151 (inactive),1.39,0.374,0.443,0.738,-0.509
COCCOC(=O)N1C(=O)[C@@]2(c3cc(C#CCC(C(=O)OC)C(=O)OC)ccc31)[C@H](c1ccccc1OCCO)N1[C@H](c3ccccc3)[C@H](c3ccccc3)OC(=O)[C@H]1[C@@H]2C(=O)N1CCN(c2ncccn2)CC1,0.621,-4.45 (inactive),-1.09 (inactive),-0.479 (inactive),1.7 (inactive),0.635,0.0384,1.01,1.19,1.89
CC1(C)[C@@H]2CC(C(O)C3C=CC4C(=O)N(Cc5ccccc5)C(=O)C4N3n3cnnc3)=C[C@H]1C2 (stereo not given in full),0.253,-0.346 (inactive),0.132 (inactive),-0.126 (inactive),0.34 (inactive),0.512,-0.0375,1.49,1.33,0.414
O=C(N1CCCCC1)[C@]1(Cc2ccccc2)N=C(c2ccc(OCCCO)cc2)O[C@@H]1c1ccccc1,0.33,-6.07 (inactive),-0.759 (inactive),0.558 (inactive),0.182 (inactive),0.997,0.0074,1.03,0.0081,-0.412
